Read-outs that look alike come from different tables or passages of the source. In all, about 13,000 compounds went through this assay and about 3,200 (25%) showed an effect of 50% or more. The list shows a part of the results.
Test system: P. falciparum stage V gametocytes
Parameters: BacTiter-Glo ATP luminescence viability of purified stage V gametocytes in 384-well plates, per cent inhibition versus DMSO
Conditions: 48 h, 5 µM, inhibitor

SMILES | % Inhibition [%] | % Inhibition (% Inhibition) [%]
Cc1ccc(CNC(=O)c2cnc(N3CCN(c4ccncc4)CC3)c(Cl)c2)cc1 [TCMDC-134626] | 3.173 | 
O=C(Cc1cccs1)NCC(c1ccccc1Cl)c1c[nH]c2ccccc12 (stereo not drawn) [TCMDC-125062] | 59.09 | 
Cc1cc(NC2CCN(CC3CCCCC3)C2)nc(Nc2ccc(Br)cc2)n1 (stereo not drawn) [TCMDC-137022] | 32.36 | 
Cc1cccc2[nH]c(-c3ccc(-c4ccc(CN5CCN(C6CCN(C)CC6)CC5)cc4)cc3)nc12 [TCMDC-133865] | 83.09 | 
O=S(=O)(c1cc(Cl)ccc1Cl)N1CCCCC(c2ccc(C(F)(F)F)cc2)=N1 [TCMDC-134538] | -6.074 | 
CN1CCC(C(=O)N(Cc2ccc(-c3ccc(CNCCc4ccc(S(C)(=O)=O)cc4)cn3)cc2)C2Cc3ccccc3C2)CC1 [TCMDC-141508] | 99.19 | 
CCOc1c(N2CCN(CCCCNC(=O)c3ccc(NC(=O)c4ccc(Cl)cc4)cc3)CC2)ccc2ccccc12 [TCMDC-138522] | 6.305 | 
CCCN(CCC)CCCCC(C)Nc1c2ccc(Cl)cc2nc2ccc(OC)cc12 (stereo not drawn) [TCMDC-137515] | 50.13 | 
O=C(Nc1ccc(-c2nc3ccccc3[nH]2)cc1)c1ccc(-c2cccc([N+](=O)[O-])c2)o1 [TCMDC-125805] | -5.454 | 
CCNc1cc(CCCC(=O)OCC)nc(Nc2ccc(C)cc2)n1 [TCMDC-134018] | -48.18 | 
FC(F)(F)c1cccc(-c2cc(NCCCn3ccnc3)nc(-c3ccncc3)n2)c1 [TCMDC-125414] | 56.64 | 
O=C(/C=C/c1ccc(Cl)c(Cl)c1)NCCCCCN1CCC(c2c[nH]c3ccccc23)C(O)C1 (stereo not drawn) [TCMDC-139694] |  | -6.926
COc1ccc2nccc([C@@H](O)CN3CCC(NC(=O)c4cccc(C(=O)c5ccccc5)c4)CC3)c2c1 [TCMDC-141283] | -43.58 | 
CCOC(=O)CCCOc1cc(Cc2cnc(N)nc2N)cc(OC)c1OC [TCMDC-137356] | 44.1 | 
Cc1cc(C)c(NC(=O)N[C@H]2CCN(CCCCCNC(=O)/C=C/c3ccc(Cl)c(Cl)c3)C2)c(C)c1 [TCMDC-139513] | 86.25 | 
O=C(Nc1ccc(Oc2cccnc2)cc1)C1CCN(Cc2cc(Cl)ccc2O)CC1 [TCMDC-124640] | -32.1 | 
CS(=O)(=O)Nc1ccc2[nH]cc(C3CCN(CC4CCC(NC(=O)/C=C/c5ccccc5Cl)CC4)CC3)c2c1 (stereo not drawn) [TCMDC-139887] | 39.39 | 
COc1ccc2ccc(F)c(CC(=O)N3CCOC(CNCc4cccc(-c5ccsc5)n4)C3)c2n1 (stereo not drawn) [TCMDC-135027] | 10.39 | 
CN1CCCN(Cc2ccc(-c3ccc(NS(=O)(=O)c4cccc5cccnc45)cc3)cc2)CC1 [TCMDC-136478] | 98.81 | 
CCCCc1ccc2[nH]cc(C3=CCN(C)CC3)c2c1Br [TCMDC-138963] | 18.47 | 
CCn1cnc2c(N3CCCCS3(=O)=O)cc(C(=O)N[C@@H](Cc3ccccc3)[C@H](O)CNC3CCOCC3)cc21 [TCMDC-135662] | 16.67 | 
CCOC(=O)c1ccc(NC(=O)c2ccccc2C(=O)O)cc1 [TCMDC-125804] | 12.67 | 
CN(C)CCCNCc1ccc(-c2ccc(CNCCOc3ccccc3)cc2)cc1 [TCMDC-141457] | 91.94 | 

SMILES | % Inhibition [%] | % Inhibition (% Inhibition) [%]
O=c1[nH]c(Cc2ccccc2)nc2ccc(Cl)cc12 [TCMDC-123986] | 41.17 | 
O=S(=O)(c1ccccc1OC(F)(F)F)C1CC2CCC(C1)N2S(=O)(=O)c1cccc(C(F)(F)F)c1 (stereo not drawn) [TCMDC-134266] | 7.024 | 
CC(C)(C)c1ccc(NC(=O)c2cccc(CN3CCN(Cc4cccc(O)c4)CC3)c2)cc1 [TCMDC-136604] | -36.18 | 
CCN(CC)C(=O)C1CCN(C(C(=O)N2CCN(CC(=O)N3CCCC3)CC2)c2cc3ccccc3o2)CC1 (stereo not drawn) [TCMDC-141126] | -9.75 | 
O=c1cc(NCCCNCc2cc(Cl)cc(Cl)c2OCc2ccccc2)[nH]c2ccccc12 [TCMDC-139488] | -11.96 | 
COc1ccc(OCC(O)CN(Cc2ccccc2OC)C(=O)Nc2ccc(Br)cc2)cc1 (stereo not drawn) [TCMDC-141494] | 25.96 | 
C/C=C/COc1ccc(-c2c(C)[nH]c(C)c(Cl)c2=O)cc1 [TCMDC-134729] | 76.24 | 
Cc1c(F)cc(C(=O)NC2CC2)cc1-c1ccc2c(cnn2S(=O)(=O)c2ccc(Cl)s2)c1 [TCMDC-135232] | 32.9 | 
OCCN1CCN(Cc2ccc(-c3ccc(-c4nc5ccc(C(F)(F)F)cc5[nH]4)s3)cc2)CC1 [TCMDC-133034] | 6.44 | 
O=C(Nc1ccc(Cl)c(Cl)c1)N(Cc1ccccc1Br)C1CCNCC1 [TCMDC-141401] | 32.46 | 
C=CCC(CC=C)N1C(=O)C(c2ccccc2)(c2ccccc2)N=C1N [TCMDC-136807] | 5.028 | 
NC1=NC(c2ccccc2)N(c2ccccc2)C(N)=N1 (stereo not drawn) [TCMDC-123669] | -71.64 | 
O=C(Nc1ccncc1)Nc1ccc2c(c1)CCN(C1CCC1)CC2 [TCMDC-135949] | 33.65 | 
Cc1cc(C)c(CON2C(N)=NC(N)=NC2(C)C)cc1C [TCMDC-131652] | -5.978 | 
NC(=O)c1sc(-n2cnc3ccc(C(=O)NCCN4CCOCC4)cc32)cc1OCc1ccccc1C(F)(F)F [TCMDC-135181] | -45.79 | 
Nc1nc(N)c2cc(C#Cc3ccc(-c4ccccc4)cc3)ccc2n1 [TCMDC-139006] | -7.862 | 
OCCN1CCN(c2nc(Nc3cccc(F)c3)c3cnn(-c4ccccc4)c3n2)CC1 [TCMDC-124948] | 87.2 | 
O=C(/C=C/c1cccc(Cl)c1)N1CCC(C(O)CN2CCC3(CC2)CN(C(=O)/C=C/c2cccc(Cl)c2)c2ccccc23)CC1 (stereo not drawn) [TCMDC-134543] | 57.97 | 
O=C(/C=C/c1ccc(Cl)c(Cl)c1)NCCCCCCN1CCCN(C(=O)Nc2ccc(C(F)(F)F)cc2)CC1 [TCMDC-135937] | -27.04 | 
Oc1ccc2[nH]c(-c3cccs3)nc2c1CN1CCC(N2CCCC2)CC1 [TCMDC-136356] | -12.57 | 
COc1cc2ccccc2cc1CNCCCCCCNCc1cc2ccccc2cc1OC [TCMDC-137955] | 4.122 | 
COc1ccc(NC(=O)[C@H](Cc2ccccc2)Nc2cc(C)nc(Nc3ccccc3)n2)cc1 [TCMDC-134733] | -3.042 | 
COc1ccc(Cl)cc1N1CCN(CCCNC(=O)c2ccc(-c3nc4c(C)cccc4[nH]3)s2)CC1 [TCMDC-140050] | -10.33 | 

SMILES | % Inhibition [%] | % Inhibition (% Inhibition) [%]
NC(=O)c1cccc(C(=O)Nc2cccc(-c3csc(-c4nc5ccccc5[nH]4)c3)c2)c1 [TCMDC-132399] | -9.606 | 
CN1CCN(CCCCCCNc2c3ccccc3nc3ccccc23)CC1 [TCMDC-137542] | 98.34 | 
COc1ccc(NC(=O)[C@H](Cc2ccccc2)Nc2cc(C)nc(NCCOc3ccccc3)n2)cc1 [TCMDC-134757] | 13.17 | 
CC(=NNC(=S)NC(c1ccccc1)c1ccccc1)c1ccccn1 [TCMDC-137894] | -31.88 | 
c1ccc(CN2CCC(NCc3ccccc3-c3cccc(CNCc4ccc5c(c4)OCO5)c3)CC2)cc1 [TCMDC-140474] | 47.21 | 
c1ccc(Oc2ccc(Nc3ccnc(Nc4cccc(CNCCCN5CCOCC5)c4)n3)cc2)cc1 [TCMDC-138615] | 95.32 | 
Cc1cc(-c2ccc3c(c2)CCN(CCC2CCC(NC(=O)/C=C/c4cccc(F)c4)CC2)CC3)on1 (stereo not drawn) [TCMDC-139973] | -71.57 | 
N#Cc1ccc2c(c1)CN(CC[C@H]1CC[C@H](NC(=O)/C=C/c3c[nH]c4ccccc34)CC1)CC2 [TCMDC-139191] |  | -21.51
Cc1cc(C)c(C(=O)Nc2n[nH]c3nnc(-c4cccc(F)c4F)cc23)c(C)c1 [TCMDC-141220] | 6.955 | 
CS(=O)(=O)c1ccc(CCNCc2ccc(-c3ccc(CN(C(=O)c4ccc(Cl)nc4)C4CCN(Cc5ccccc5)CC4)cc3)nc2)cc1 [TCMDC-141519] | 96.79 | 
CC[C@H]1CN2CC[C@H]1C[C@H]2[C@H](O)c1cc(-c2ccc(OC(F)(F)F)cc2)nc2ccc(OC)cc12 [TCMDC-141214] | 67.8 | 
Cc1[nH]c(C)c(-c2ccc(-c3cccc(Cl)c3)nc2)c(=O)c1Br [TCMDC-136160] | 67.06 | 
COc1ccc(CNC(=O)Nc2cc3cc(-c4ccc(CN(C)C)cc4)ccc3n3c(C)nnc23)cc1 [TCMDC-136719] | 118 | 
COc1ccc(CNCc2ccc(-c3ccc(-c4nc5cc(C(F)(F)F)ccc5[nH]4)s3)cc2)cc1.O=C(O)C(F)(F)F [TCMDC-132719] | -32.49 | 
CCNc1cc(C(=O)N[C@@H](Cc2ccccc2)[C@H](O)CNCc2cc(OC)cc(OC)c2)cc(N2CCCS2(=O)=O)c1 [TCMDC-134557] | -5.029 | 
C=CCc1ccc(C[C@H](NC(=O)OC(C)(C)C)C(=O)OC)cc1 [TCMDC-138140] | 103.3 | 
CN(C)c1ccc(-c2csc(C(=O)NCC3CCN(Cc4cccc(C(F)(F)F)c4)C3)c2)cc1 (stereo not drawn) [TCMDC-134486] | 49.29 | 
O=C(NCc1ccc(F)cc1)Nc1cccc(-c2ccc(-c3nc4ccc(F)cc4[nH]3)cc2)c1 [TCMDC-133301] | -42.08 | 
Cc1[nH]c2ccccc2c1C1CCN(CC2CCC(NC(=O)/C=C/c3ccc(Cl)c(Cl)c3)CC2)CC1 (stereo not drawn) [TCMDC-139482] | -16.12 | 
C[C@@H](CC1CCCCC1)OC(=O)N(C)[C@H]1CCN(C#N)C1 [TCMDC-138501] | 35.73 | 
CC(C)(C)Oc1ccc(C[C@@H]2NC3(C(=O)N(Cc4ccc(Cl)c(Cl)c4)c4ccccc43)C3C(=O)N(c4ccc(Br)cc4)C(=O)C32)cc1 (stereo partly drawn) [TCMDC-139775] | -22.32 | 
COc1ccc2c(c1)ncn2-c1cc(OCc2ccncc2Br)c(C(N)=O)s1 [TCMDC-138876] | 39.96 | 
CC(NCCc1cccc(Cl)c1)C(O)c1ccc(OCCCCCCOc2ccc(C(O)C(C)NCCc3cccc(Cl)c3)cc2)cc1 (stereo not drawn) [TCMDC-139334] | 98.69 | 

Reference: article PMC4552634, “A New Set of Chemical Starting Points with Plasmodium falciparum Transmission-Blocking Potential for Antimalarial Drug Discovery” (PLoS ONE, 2015)
